Values without a mark were called inactive. The rule behind the calls is not given here.
System: Aerobactin synthetase IucA (Klebsiella pneumoniae hvKP1)
Experiment: IucA enzyme inhibition, primary screen, biochemical, Spectrum library (AID 1346200);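 note: 100% = wells without compound and 0% = wells lacking enzyme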
Details: malachite green pyrophosphate, A620, at 8 µM, active compounds read low

Row | Structure (SMILES) | activity remaining
1 | COc1ccc(-c2coc3cc(OC)cc(OC)c3c2=O)cc1 | 103%
2 | Oc1c(Cl)cc(Cl)cc1Sc1cc(Cl)cc(Cl)c1O | 118%
3 | O=C(O)C1=C(CSc2nnnn2CS(=O)(=O)O)CS[C@@H]2C(NC(=O)[C@H](O)c3ccccc3)C(=O)N12 (stereo not given in full) | 116%
4 | CC(=O)N[C@@H]1[C@@H](O)[C@H](O)[C@@H](CO)O[C@H]1O | 106%
5 | NC1(C(=O)O)CCCC1 | 117%
6 | O=c1[nH]cnc2c1ncn2C1O[C@H](CO)[C@@H](O)[C@H]1O (stereo not given in full) | 112%
7 | CC(C)=CC1C(CO)C1(C)C (stereo not given) | 86.3%
8 | CC(=O)O[C@@H]1CC2C(C)(C)C(=O)CC[C@]2(C)C2CC[C@@]3(C)[C@H](c4ccoc4)OC(=O)C4OC43[C@@]21C (stereo not given in full) | 110%
9 | CC1(C)CCC[C@@]2(C)C1[C@@H](O)C[C@]1(C)C2CC[C@@H]2[C@@]3(C)CC[C@H](C(C)(C)O)[C@@H]3CC[C@@]21C (stereo not given in full) | 99.1%
10 | CC(=O)OC[C@H]1O[C@@H](Oc2cc(OC(C)=O)c3c(=O)cc(-c4ccc(OC(C)=O)cc4)oc3c2)[C@H](OC(C)=O)[C@@H](OC(C)=O)[C@@H]1OC(C)=O | 92.5%
11 | COC(=O)c1c(C)c2c(c(C)c1O)OC(=O)c1c(C)c(Cl)c(O)c(Cl)c1O2 | 111%
12 | COC1=CC(=O)C[C@@H](C)[C@]12Oc1c(Cl)c(OC)cc(OC)c1C2=O | 115%
13 | NCc1ccc(S(N)(=O)=O)cc1 | 114%
14 | O=C(/C=C/c1ccccc1)c1ccc(O)cc1O | 96.4%
15 | O=C(Oc1cccc2cccnc12)c1ccccc1 | 92.9%
16 | COc1c(CC(=O)c2cc3c(cc2O)OC(C)(C)C(O)C3)ccc2c1C=CC(C)(C)O2 (stereo not given) | 96.2%
17 | CC1(C)O[C@@H]2CC3C4CCC5=CC(=O)CCC5(C)C4(F)C(O)CC3(C)[C@]2(C(=O)CCl)O1 (stereo not given in full) | 93.6%
18 | COc1cc(OC)c(-c2c(OC)cc(OC)cc2OC)c(OC)c1 | 106%
19 | CC1CC(OC(=O)c2ccccc2O)CC(C)(C)C1 (stereo not given) | 110%
20 | O=C(/C=C/c1ccccc1)c1ccc(O)cc1 | 95.4%

Row | Structure (SMILES) | activity remaining
21 | CCn1cc(C(=O)O)c(=O)c2cc(F)c(N3CCN(C)CC3)cc21 | 109%
22 | CCN(CC)CCOC(=O)C(Cc1cccc2ccccc12)CC1CCCO1 (stereo not given) | 99.1%
23 | COc1ccc(CCC(=O)c2c(O)cc(O[C@@H]3O[C@H](CO)C(O)[C@H](O)C3O[C@@H]3O[C@@H](C)[C@H](O)[C@@H](O)[C@H]3O)cc2O)cc1O (stereo not given in full) | 109%
24 | COc1c(O)cc2c(-c3ccccc3)cc(=O)oc2c1OC | 130%
25 | CC(=O)OCC(=O)[C@H]1CCC2C3CC=C4C[C@@H](O)CC[C@]4(C)C3CC[C@@]21C (stereo not given in full) | 92.3%
26 | COC(=O)/C(=C1\OC(=O)C(c2ccccc2)C1=O)c1ccccc1 (stereo not given) | 106%
27 | C=C[C@@]1(C)CC(=O)[C@@]2(O)[C@](C)(O1)[C@@H](OC(C)=O)[C@@H](O)C1C(C)(C)CC[C@H](O)[C@@]12C (stereo not given in full) | 82.4%
28 | CCC(=O)OCC(=O)[C@@]1(OC(=O)CC)[C@H](C)CC2C3C([C@@H](O)C[C@@]21C)[C@@]1(C)C=CC(=O)C=C1C[C@H]3Cl (stereo not given in full) | 106%
29 | C[C@@H]1CC[C@]2(C(=O)O)CC[C@]3(C)C(=CCC4[C@@]5(C)CC[C@H](O)C(C)(C)C5CC[C@]43C)C2[C@H]1C (stereo not given in full) | 128%
30 | Cc1cc(-c2ccccc2)nnc1NCCN1CCOCC1 | 110%
31 | COc1ccc(-c2cc(=O)c3c(O)cc(O)c(-c4cc(-c5cc(=O)c6c(O)cc(O)cc6o5)ccc4OC)c3o2)cc1 | 117%
32 | CCCCOc1ccc(CC(=O)NO)cc1 | 80.8%
33 | C1CNCCN1 | 120%
34 | Nc1ncnc2nc[nH]c12 | 105%
35 | CC(=O)O[C@H]1CC[C@@]2(C)C(CC[C@]3(C)C2C(=O)C=C2C4[C@@H](C)[C@H](C)CC[C@]4(C(=O)O)CC[C@]23C)C1(C)C (stereo not given in full) | 113%
36 | CN1CCCN=C1COC(=O)C(O)(c1ccccc1)C1CCCCC1 (stereo not given) | 108%
37 | O=C(O[C@@H]1Cc2c(O)cc(O)cc2O[C@@H]1c1cc(O)c(O)c(O)c1-c1c([C@H]2Oc3cc(O)cc(O)c3C[C@H]2O)cc(O)c(O)c1O)c1cc(O)c(O)c(O)c1 | 119%
38 | O=C(Cn1ccnc1[N+](=O)[O-])NCCO | 111%
39 | COc1ccc(C(=O)c2ccccc2O)c(O)c1 | 107%
40 | CC(=O)O[C@@H]1CC[C@@]2(C)C(C[C@@H](OC(C)=O)[C@@]3(C)C4=CC(=O)O[C@@H](c5ccoc5)[C@]4(C)CCC23)C1(C)C (stereo not given in full) | 121%
